Source: PubChem
Only some compounds are listed: those with a hit (about 19% of all), similar ones and a draw of the others.
IL1B secr inh – blocks inflammasome-driven IL-1 beta release; actives 4.7% (n = 360,000); activity change, % at 57.5 µM; THP-1 LPS/ATP IL-1B secretion, AlphaLISA, 16 h; stronger effect = lower value; AID 743279; in the data active = activity change below about -50%; inconclusive = mostly about -30% to -49%; also: % is scaled to controls: 0 for no effect and ±100 for the full control effect
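THP-1 cells pretreated 1 hr with compounds (up to 57.5 uM final), then stimulated with LPS (250 ng/mL final) plus ATP (1.25 mM final); secreted IL-1B measured by AlphaLISA after 16 hr, decreased signal indicating inhibition.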
SW480 rerep – inducers of DNA re-replication in SW480 colon cancer cells; SW480 DNA re-replication, Hoechst DNA content imaging, 48 h; Potency, µM (series often up to 46.1 µM), without a hit: top-dose re-replication activation, most hits filed as activators; actives 1.8% (n = 340,000); AID 624297; also: potency is read from the fitted curve at half-maximal effect; % of control where 0% means no effect; nearly all actives have a fitted effect of over 55% in size
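250 cells/well; 23 nL cpd via pin tool; 48 hr, 37 C, 5% CO2; Hoechst 40 min; imager read of total nuclear intensity, ex 405/em 500-530 nm.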
DT40 TDP1 no CPT – qHTS for Inhibitors of human tyrosyl-DNA phosphodiesterase 1 (TDP1): qHTS in cells in absence of CPT. actives 15% (n = 420,000). Potency, µM (highest dose often 46.2 µM), for inactives: at the highest dose activity change, negative = growth inhibition, hits mostly inhibitors. DT40 Tdp1-/- hTDP1 cells, no CPT, ATP luminescence, 48 h. AID 686978, 2013; also: potency is read from the fitted curve at half-maximal effect; % is scaled to controls: 0 for no effect and ±100 for the full control effect; nearly all actives have a fitted effect of over 55% in size
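Seeded 400 DT40-hTDP1 cells/well (vehicle DMSO, no 20 nM CPT); pinned compounds; ≥48 hr at 37 °C; CellTiter-Glo luminescence as viability measure.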
TDP1 cell CPT – growth inhibition of DT40 Tdp1-/-;hTDP1 cells with camptothecin (screen for TDP1 inhibitors); chicken DT40 Tdp1-/-;hTDP1 cells + 20 nM CPT, ATP luminescence, 48 h; Potency, µM (series often up to 46.2 µM), for inactives: at the top dose activity change, negative = growth inhibition, most hits filed as inhibitors; actives 12% (n = 420,000); AID 686979; also: potency is read from the fitted curve at half-maximal effect; % is scaled to controls: 0 for no effect and ±100 for the full control effect; nearly all actives have a fitted effect of over 55% in size
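Cell growth measured by CellTiter-Glo luminescence after a minimum 48 h, 37 C compound exposure with 20 nM CPT in Tdp1-knockout DT40 cells stably expressing hTDP1, seeded 400/well; qHTS titration format.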
Chronic BCR inh – chronic active BCR signaling inhibition | Potency, µM (top dose mostly 46.1 µM), for inactives: at the top dose activity change, negative = inhibition, actives largely listed as inhibitors | ABC-DLBCL IkBa-CBG/CBR reporter, luminescence ratio, 4 h | actives 0.05% (n = 340,000); active = well fitted inhibition curve with a large enough effect in the signal ratio, with a control signal flat, not every such curve was filed as active; inconclusive = small, poorly fitted or top-dose-only effect, or effect the other way, or a change in a side signal; the % refers to the signal ratio;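 also: potency is read from the fitted curve at half-maximal effect; plate controls were basal doxycycline-induced cells for no effect and cells given 10 µM MG132 for full effect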
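Cell line TMD8 (human ABC DLBCL), stably expressing tet-inducible CBG68-IkBa fusion and CBR; IMDM/0.5% FBS; cpd up to 46 uM; dox induction, 4 h, 37C/5% CO2; dual luminescence; green/red ratio; MG132 control.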
MCF10A rereplic – induces DNA re-replication in MCF 10a normal breast cells | MCF 10A DNA re-replication, Hoechst nuclear intensity, 48 h | Potency, µM (top dose mostly 46.1 µM), without a hit: at the top dose activity, positive = re-replication, hits mostly activators | actives 2.9% (n = 350,000); also: potency is read from the fitted curve at half-maximal effect; % of control where 0% means no effect; nearly all actives have a fitted effect of over 50% in size
Active calls of the source: *; ? = inconclusive; · = no result shown; ! = repeats disagree; [ ] = dose if it differs, or a comment. Unless noted, calls follow the shape of the dose curve; as a rule, active = well fitted curve in the direction sought with a large enough effect; inconclusive = small, poorly fitted or top-dose-only effect, or another doubt; inactive = no such curve, though single readings can be large; an effect the other way counts as inactive or inconclusive.

SMILES	IL1B secr inh	SW480 rerep	DT40 TDP1 no CPT	TDP1 cell CPT	Chronic BCR inh	MCF10A rereplic
S=C(NCc1cccnc1)Nc1cccc2ccccc12	9	3%	?	-23%	0%	1%
Cc1c(C(=O)O)oc2c1-c1nn(Cc3ccccc3Cl)cc1CC2	·	·	?	6%	·	·
COc1cccc(NC(=S)N(CCc2c(C)[nH]c3ccccc23)Cc2cccs2)c1	-20	11%	16µM*	?	?	-7%
CSc1ccc2c(c1)C(N1CCN(C)CC1)Cc1ccc(F)cc1S2 (centres undefined)	-56*	?	16µM*	?	·	?
CCN1CCN(S(=O)(=O)c2ccc(Cl)c(C(=O)Nc3ccccc3N3CCCC3)c2)CC1	-25	6.5µM*	?	?	7%	?
CC(=O)N[C@@H](C)C(=O)NCC1Cc2cccc(-c3ccccc3C(F)(F)F)c2O1 (some centres undefined)	·	·	-22%	9%	·	·
COC(=O)C1=C(C(=O)OC)C(C(=O)OC)C(C(=O)OC)C(C(=O)OC)(C(=O)OC)C(C(=O)OC)=C1C(=O)OC (centres undefined)	-100*	?	2.6µM*	2.6µM*	·	?
Cc1cc(Cl)c(S(=O)(=O)N2CCCC2)cc1OCC(=O)NC1CCCCC1	-22	1%	18µM*	15µM*	-3%	9%
CCN(CC(=O)Nc1cc(Cl)ccc1C)C(=O)c1cc(S(=O)(=O)N2CCCCCC2)ccc1OC	?	10%	18µM*	?	-3%	11%
Cc1ccc2nc3c(nc2c1C)C(O)=C3O	·	2%	?	15µM*	0%	4%
CCCCN1C(=N)N([C@@H](CCC)CN2CCC[C@H]2CN2C(N)=NC[C@H]2CC(C)C)C[C@H]1Cc1ccccc1	-28	-79%	?	?	0%	6%
C=CCn1c(SCC(=O)c2cccs2)nc2sc(C)cc2c1=O	-23	0%	21µM*	?	11%	?
Cc1ccc(S(=O)(=O)N(CC(=O)NC2CCCCCC2)c2ccccc2F)cc1	-9	-7%	-24%	-25%	15%	12%
Cc1cc(C)c(S(=O)(=O)N2CCC3(CC2)OCCN3S(=O)(=O)c2cccs2)c(C)c1	-10	?	23µM*	?	?	?
Cc1ccc(NC(=O)C(=O)NCC(c2cccnc2)N2CCOCC2)cc1C (centres undefined)	·	·	?	-23%	·	·
Cc1nn(C)cc1/C=N/NC(=S)Nc1ccc(Cl)cc1Cl	27	-3%	?	0.52µM*	?	?
CC(=O)c1cccc([N+](=O)[O-])c1	5	-5%	6%	3%	-3%	7%
COc1ccc([C@]23Cc4cc(OC)c(OC)cc4C(O2)C2=C(CC(C)(C)CC2=O)O3)cc1	·	·	·	·	24%[9.22 µM]	·
CCC1CN(CC(=O)NCc2cc(C)n(C)n2)Cc2cc(OC)ccc2O1 (centres undefined)	·	·	-3%	18%[9.04 µM]	·	·
C=CCn1c(SCc2c(C)noc2C)nc2cc(C(=O)O)ccc2c1=O	31	?	?	?	-14%	2.9µM*
CC1Cc2nc(SCC(=O)N3CCN(c4ccccc4)CC3)n(C)c(=O)c2S1 (centres undefined)	-2	-10%	13µM*	?	0%	?
N#CC1=C(N)C(C#N)(C#N)[C@H](c2cccnc2)[C@H]2CN(C(=O)OCc3ccccc3)CC=C12	26	?	15µM*	?	?	?
CCCn1ncc(CN2CCN(Cc3ccsc3)C(CCO)C2)c1C (centres undefined)	-17	5%[1.84 µM]	-5%	-9%	1%	-3%
COCCN(Cc1ccccc1)C(=O)c1cccc(S(=O)(=O)N2CCCc3ccccc32)c1	25	1%	9.2µM*	13µM*	?	-5%
C/C(Cl)=C/Cc1c(C)[nH]c2c(ccc3ccccc32)c1=O	-5	-3%	23µM*	?	?	15%
SMILES	IL1B secr inh	SW480 rerep	DT40 TDP1 no CPT	TDP1 cell CPT	Chronic BCR inh	MCF10A rereplic
O=C(Cn1ncc(Cl)c(Cl)c1=O)NC(=O)NC1CCCCC1	-103*	13µM*	2.9µM*	2.9µM*	?	8.2µM*
COc1ccc(NC(=O)c2csc(Cc3ccc(Cl)cc3)n2)cc1	-4	-6%	-4%	6%	0%	12%
CC1=C(C(=O)Nc2cccnc2)C(c2ccccc2)n2nc(SCc3ccccc3)nc2N1 (centres undefined)	·	·	-23%	-24%	·	·
COCCNC(=O)Cn1cnc2ccc(S(=O)(=O)N3CCC(C)CC3)cc2c1=O	27	-5%[9.22 µM]	-7%	-4%	0%	?
CC(NC(=O)C1CCN(S(=O)(=O)c2cc([N+](=O)[O-])ccc2Cl)CC1)c1ccccc1 (centres undefined)	-17	0%	?	?	2%	-5%
CC(C)n1c(-c2ccco2)csc1=Nc1cccnc1	0	-3%[9.22 µM]	?	11µM*	-18%	1%
N#CNc1nc(O)cc(=O)[nH]1	8	-3%	-9%	-1%	0%	-2%
COc1cc2c3c(c1)C(C)=CC(C)(C)N3C(=O)C2=O	0	10µM*	0.82µM*	0.73µM*	?	?
COC(=O)COc1ccc(-c2ccccc2)cc1C=O	2	4%	23µM*	?	?	14%
O=C(O)CCC(=O)N1CCc2c([nH]c3ccccc23)C1C(F)(F)F (centres undefined)	15	-2%	13%	-11%	-3%	0%
Cc1ccc(/C=C(\C#N)C(=O)N2CCCC2)c(C)c1	-87*	-1%	?	-10%	?	8%
Cc1noc(C)c1CSCC(=O)N(C)CC(=O)Nc1ccccc1C(F)(F)F	13	-9%	-4%	9%	1%	9%
O=C(CN1C(=O)c2cccnc2Oc2ccc(Cl)cc21)NCCCN1CCCCC1	·	·	3%	-1%	·	·
COc1ccc(/C=N/Nc2nc(-c3cccnc3)nc3ccccc23)c(OC)c1	12	1%	?	?	6%	13%
COC(=O)C1=C(Nc2ccc(C)cc2)C=C(C)C(C(=O)OC)C1c1cccc(OC)c1 (centres undefined)	11	23µM*	?	?	0%	?
CCOc1ccc(NS(=O)(=O)c2ccc(NC(=O)[C@@H]3CCCC[C@@H]3C(=O)O)cc2)cc1	-1	2%	-21%	-18%	2%	0%
COc1ccc(C(=O)/C=C/c2ccccc2F)c(OC(=O)c2ccc([N+](=O)[O-])cc2)c1	-101*	?	13µM*	23µM*	-26%	15µM*
Cc1ccc(C(NC(=O)NCCCN2CCOCC2)=C(Cl)Cl)cc1F	-51*	?	13µM*	11µM*	?	?
CC(C)(C)OC(=O)N1CCC(C(=O)Nc2cccc(C(=O)NCc3ccccc3)c2)CC1	12	-73%	21µM*	23µM*	·	?
